Measured values published in PubChem BioAssay AID1508642 (National Center for Advancing Translational Sciences (NCATS), 2021).
Out of some 43,000 compounds screened, about 200 (0.47%) were called active. About 12% were inconclusive and are not listed. The sample holds actives, similar compounds and a random draw of the others, so the mix is not that of the screen. Values without a mark were called inactive. The call rests on the fitted dose curve; in most records, active means well fitted cell-killing curve with a large enough effect; inconclusive means small, poorly fitted or top-dose-only effect, or effect the other way; inactive means flat fitted curve, though single readings scatter.

Experiment: Cell viability qHTS assay in S16 Pmp22-F2sN cells; further: nearly all actives have a fitted effect of over 65% in size
Conditions: S16 Pmp22-F2sN Schwann cells (luciferase reporters placed in the Pmp22 gene) viability, CellTiter-Glo, 24 h; series mostly up to 57.5 µM; activity change, negative = cytotoxicity: at the top concentration
Excerpt: Assay Provider: Jim Inglese Ph.D. National Center for Advancing Translational Science, National Institutes of Health, Rockville, MD CMT is a heterogeneous group of neurological disorders that affect approximately 1 in 2,500 people. In particular, the most common form of CMT, CMT1A is genetically linked to the duplication of the PMP22 gene which leads to Schwann cell overexpression, thus manifesting itself as a typical case of dose-sensitive diseases. To identify small molecule compounds that can mediate the expression of PMP22 we developed a phenotypic assay screening strategy by utilizing genome editing techniques to construct Schwann cell lines containing novel reporter technology to monitor the transcriptional or translational regulation of PMP22. For high sensitivity we use a bioluminescent reporter system embedded in the 3' UTR of the PMP22 gene (S16(c9) Pmp22-F2sN) to identify compounds that inhibit gene expression. […] We can further discriminate the effect of all transcriptionally active molecules on PMP22 translation or stability with an assay that incorporates a short NLuc peptide (HiBiT) at the C-terminus of expressed PMP22 (S16(f8) PMP22-HiBiT) allowing alpha complementation and luminescence detection of membrane-associated PMP22 protein. These assays were screened against the NCATS Sytravon Library Collection. Miniaturization of these assays to 1536-well plate format for quantitative high throughput screening (qHTS) yielded rich data sets immediately from the qHTS assay (S16(c9) Pmp22-F2sN), when compared with data from a cell viability assay (Cell TiterGlo) to identify compounds that decreased the output signals through cellular toxicity to streamline the selection process of actives for subsequent characterization using the HiBiT assay (S16(f8) PMP22-HiBiT).
Cell viability assay in S16 Pmp22-F2sN cells PROTOCOL TABLE (format as described by Inglese J, Shamu CE and Guy RK. 2007) SEQUENCE No. (e.g., 1, 2, 3, etc.); […] (e.g., Cells, Incubation, Reagent, etc.); VALUE and DESCRIPTION. 1. Cells. Add 500-1,000 cells in 4 uL in growth media (DMEM High Glucose, No Phenol Red media + 10% heat-inactivated FBS + 1% Pen/Strep supplemented media) per well into Greiner 1536-well white/solid bottom high base, TC-treated plates. 2. Compounds. Library compounds and controls added at 23nL per well, transferred by Pin Tool. 3. Incubation. Incubate plates at 37C, 5% CO2, 95% RH for 24 h. 4. Reagent. Add 3uL CellTiter-Glo per well of Greiner 1536-well plates. 5. Incubation. Incubate plates at room temperature for 15 min., protect from light. 6. Detector. FLuc luminescence measured using CCD-based camera (Viewlux). NOTES (numbers refer to Sequence numbers above; values are from representative experiments) 6. Luminescence Read: Clear filter; Exposure = 1 sec, Gain = High, Speed = Slow, Binning = 2X REFERENCES: 1. Inglese J, Shamu CE and Guy RK, Reporting data from high throughput screening of small molecule libraries, Nature Chemical Biology, 2007, 3(8): 438-441. doi.org/10.1038/nchembio0807-438 2. Yasgar A, Shinn P, Jadhav A, Auld DS, Michael S, Zheng W, Austin CP, Inglese J and Simeonov A, Compound Management for Quantitative High-Throughput Screening. J. Assoc. Lab. Auto., 2008, 13: 79-89. doi: 10.1016/j.jala.2007.12.004
On the % scale 0 is the no-effect control and ±100 the full control effect; potency means the concentration at half of the fitted maximal effect.

Row | Structure (SMILES) | activity change, negative = cytotoxicity [%] | Potency
1 | Cc1cc(C)cc(-n2ccnc2SCC(=O)Nc2nc3ccccc3s2)c1 | 13.1 | –
2 | O=C(NCc1ccc(F)cc1)c1ccc(Cn2c(SCc3ccc(F)cc3)nc3cccnc32)cc1 | -1.3 | –
3 | Cc1ccc2nc(COc3ccccc3NC(=O)Nc3ccc(F)c(Cl)c3)cc(=O)n2c1 | -13.1 | –
4 | COc1cccc(N2CCN(S(=O)(=O)c3ccc4c(c3)CCCN4C(C)=O)CC2)c1 | -1.03 | –
5 | COc1ccc(CN2CCc3nc(Nc4ccccc4)ncc3C2)c(OC)c1OC | -0.963 | –
6 | CCN1CCC(N(Cc2ccc(F)cc2)C(=O)Nc2cc(C)ccc2C)CC1 | -12.8 | –
7 | CCC(Sc1nc2n[nH]c(C)c2c(=N)n1-c1ccccc1Cl)C(=O)N(CC)CC (centres undefined) | -12.7 | –
8 | CSCCC(NS(=O)(=O)c1ccc2c(c1)oc(=O)n2C)C(=O)NCc1ccccc1 (centres undefined) | 11.7 | –
9 | O=C(NCCc1ccccc1)c1cnc2sc(N3CCCC3)nn2c1=O | 13.1 | –
10 | CC(C)(C)OC(=O)N1CCC(c2c(C(=O)NCCc3ccsc3)cnn2-c2ccc(F)cc2F)CC1 | -27.8 | –
11 | CCCNC(=O)C1CCN(c2nc3ccc(C)cc3[nH]2)CC1 | 12.1 | –
12 | Cc1c(Cl)cccc1NC(=O)CCS(=O)(=O)c1ccc2c(c1)oc(=O)n2C | -29 | –
13 | Cc1c(-c2cccc(NC(=O)C(C)(C)C)c2)nc2ncccn12 | 9.29 | –
14 | Cc1ccc2c(c1)N(C(=O)CCC(=O)NCc1ccccc1F)CC(C)O2 (centres undefined) | 16.2 | –
15 | Cc1ccc(OCC(=O)Nc2ccc(Cl)c(-c3nc4ccccc4[nH]3)c2)cc1C | -0.793 | –
16 | COc1ccc(-c2nc(Cn3c(=O)cc(C)c4c(C)nn(-c5ccccc5)c43)c(C)o2)c(OC)c1 | 9.69 | –
17 | Cc1ccc(CSc2oc(-c3cccs3)nc2S(=O)(=O)c2ccc(C)cc2)cc1 | 17.9 | –
18 | COc1ccccc1CNC(=O)c1ccc(CS(=O)c2ccccc2Cl)o1 (centres undefined) | -6.85 | –
19 | COc1ccc(S(=O)(=O)c2c(Nc3ccc(C)cc3)sc(C(=O)c3ccc(C)cc3)c2N)cc1 | 8.68 | –
20 | O=C(CCC1N=C2c3ccccc3N=C(SCc3ccccc3F)N2C1=O)NCCc1ccccc1 (centres undefined) | 4.72 | –
21 | CCOc1ccc(-c2cc3nc(C4CCN(C(=O)OC(C)(C)C)CC4)c(C(=O)Nc4ccc(C(=O)OC)cc4)cn3n2)cc1 | 4 | –
22 | CCC(=O)N1CCc2cc(CNS(=O)(=O)c3ccc(Br)s3)ccc21 | -3.99 | –

Row | Structure (SMILES) | activity change, negative = cytotoxicity [%] | Potency
23 | CCN(CC)S(=O)(=O)c1ccc2c(c1)N(CC(=O)NCc1ccccc1)C(=O)CS2 | 3.95 | –
24 | CCc1nn(CC(=O)N2CCN(c3ccc(Cl)cc3)CC2)c(=O)c2cc3occc3n12 | 1.57 | –
25 | Cc1ccc(Nc2c(-c3ccc(Cl)cc3)nc3sccn23)c(C)c1 | 28.2 | –
26 | Cc1cccc(NC(=O)CSc2nc3c([nH]c4ccccc43)c(=O)n2-c2cc(C)cc(C)c2)c1 | 7.62 | –
27 | CC(=O)Nc1cccc(NC(=O)CSc2nccn2Cc2ccc3c(c2)OCO3)c1 | 5.54 | –
28 | COc1ccccc1CNC(=O)NCc1noc2ccc(C)cc12 | -2.92 | –
29 | COc1ccc(CCNc2nc3c(-c4cccc(F)c4)nnn3c3ccccc23)cc1OC | -1.72 | –
30 | CC(=O)c1ccc(NC(=O)COc2ccccc2-c2nc(-c3ccccc3)no2)cc1 | 3.1 | –
31 | Cc1ccccc1NC(=O)Cn1c(=O)n(CC2CCC(C(=O)NCCc3ccccc3)CC2)c(=O)c2ccccc21 (centres undefined) | 16.1 | –
32 | CCOC(=O)C1CCN(c2csc3ccc(C)cc3c2=O)CC1 | 3.59 | –
33 | Cc1cccc(C)c1Nc1c(-c2ccccc2O)nc2ncccn12 | -10.5 | –
34 | COc1cc(OC)cc(C(=O)Nc2c(C(=O)Nc3ccc(F)cc3)oc3ccccc23)c1 | -0.156 | –
35 | CC(C)Oc1ccc(CNC(=O)C2CCN(c3nc4ccccc4n(C)c3=O)CC2)cc1 | 8.64 | –
36 | Cc1ccc2c(=O)c(C(=O)c3cccc(Cl)c3)cn(CC(=O)NCc3ccccc3)c2n1 | – | 10 µM (active)
37 | O=C(NCCc1ccc(Cl)cc1)c1ccc2c(c1)N(Cc1ccc(F)cc1)C(=O)CS2 | -25.4 | –
38 | Cc1cccc(-n2ncc(C(=O)N3CCC(C)CC3)c2C2CCN(C(=O)OC(C)(C)C)CC2)c1 | -0.159 | –
39 | Cc1c(NS(=O)(=O)c2ccc(Cl)cc2)c(=O)n(-c2ccccc2)n1C | 3.6 | –
40 | COc1ccc(OC)c(CNC(=O)CN2C(=O)CCn3nc(-c4cn(C)c5ccccc45)cc32)c1 | 2.98 | –
41 | COc1ccc(Cl)cc1NC(=O)CCn1c(=O)c2cccn2c2ccccc21 | 8.71 | –
42 | COCCNS(=O)(=O)c1cc(-c2nn3c(C)nnc3c3ccccc23)ccc1C | 1.72 | –
43 | COc1ccc(CC(=O)NCCc2sc3nc(-c4ccc(OC)cc4)nn3c2C)cc1 | -14.4 | –
44 | COc1cccc(N2CCN(S(=O)(=O)c3cc(Br)cc4c3N(C(=O)C3CC3)CC4)CC2)c1 | 19.5 | –
